Growth data for eight compounds are collected here from PubChem BioAssay (NCI).

Some test systems named below: SK-MEL-2 melanoma; EKVX NSCLC; SN12C renal; UO-31 renal; TK-10 renal; ACHN renal; CAKI-1 renal; A498 renal; CCRF-CEM leukemia; MOLT-4 leukemia; SR leukemia; RPMI-8226 leukemia; OVCAR-8 ovarian; OVCAR-5 ovarian; OVCAR-4 ovarian; SK-OV-3 ovarian; IGROV1 ovarian; OVCAR-3 ovarian; HS 578T breast; NCI/ADR-RES ovarian.
Common to all, as to experiment: NCI-60 one-dose screen, 48 h (100 = growth as untreated, 0 = no growth, -100 = all killed)
Common to all, as to settings: 10 µM unless noted

The panel holds about 83,000 compounds, 20% with a hit somewhere; the sample as a whole holds those more often.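 Single-concentration screen, 48 h exposure, 96-well plates. Endpoint: percent growth. Below 10 = active.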 Values without a mark were called inactive. Activity calls are given as the source filed them.

Turning to `Clc1ccc(-c2nc3ccc(-c4nnc(SCc5ccccc5)o4)cc3[nH]2)cc1`, the growth in the test with SK-MEL-2 melanoma is 75.3%; in the test with EKVX NSCLC, -24.4% (active); in the test on SN12C renal it was -57.9% (active); with UO-31 renal, 49.3%; in the test with TK-10 renal, 90.6%; in the test on ACHN renal, 45%. The growth with CAKI-1 renal is 37.5%; in the test on A498 renal it was 112%; in the test on CCRF-CEM leukemia, 34.1%; in the test with MOLT-4 leukemia, 27.7%; with SR leukemia it was 23.3%; in the test with RPMI-8226 leukemia, 27.7%. Also, the growth with OVCAR-8 ovarian was 8.94% (active); in the test with OVCAR-5 ovarian it was 32.4%; in the test with OVCAR-4 ovarian it was 3.57% (active); in the test with SK-OV-3 ovarian, 83.1%; in the test on IGROV1 ovarian, 27.1%; in the test with OVCAR-3 ovarian it was -1.55% (active). Moreover, the growth was 48.7% with HS 578T breast and -9.86% (active) in the test with NCI/ADR-RES ovarian.
`Nc1cc2ccccc2c(=O)n1NC(=O)c1ccccc1`: the growth is 105% in the test with SK-MEL-2 melanoma; 87.6% in the test on EKVX NSCLC; 100% with SN12C renal; 58.3% in the test with UO-31 renal; 127% with TK-10 renal; 93.4% with ACHN renal. The growth is 83.8% with CAKI-1 renal; 145% in the test on A498 renal; 98.9% with CCRF-CEM leukemia; 93.9% in the test with MOLT-4 leukemia; 84.3% in the test on SR leukemia; 94.2% with RPMI-8226 leukemia. The growth with OVCAR-8 ovarian is 104%; in the test with OVCAR-5 ovarian, 107%; in the test on OVCAR-4 ovarian, 98.6%; in the test with SK-OV-3 ovarian it was 93.5%; with IGROV1 ovarian, 90.2%; in the test with OVCAR-3 ovarian, 70.6%. Moreover, the growth in the test with HS 578T breast was 91.4%; with NCI/ADR-RES ovarian, 102%.
As to `CC[C@]12C=CCN3CC[C@]4(C(=C(C(=O)OC)C1)Nc1cc(OC)c([C@@H]5[C@H]6O[C@H]6[C@@]6(CC)CC(C(=O)OC)=C7Nc8cc(O)ccc8[C@@]78CCN5[C@@H]68)cc14)[C@@H]32`, the growth in the test on SK-MEL-2 melanoma was -67.3% (active); in the test with EKVX NSCLC, 6.25% (active); in the test with SN12C renal, -30.1% (active); in the test with UO-31 renal, -4.18% (active); with TK-10 renal, 25.6%; in the test on ACHN renal it was 1.9% (active). Besides, the growth was 11.7% in the test with CAKI-1 renal; 59% with A498 renal; -5.67% (active) in the test on CCRF-CEM leukemia; -11.5% (active) in the test on MOLT-4 leukemia; -30.7% (active) in the test with SR leukemia; -5.84% (active) with RPMI-8226 leukemia. Also, the growth with OVCAR-8 ovarian was 27.6%; in the test with OVCAR-5 ovarian it was -66.7% (active); in the test on OVCAR-4 ovarian it was 14.6%; in the test on SK-OV-3 ovarian, 40.2%; with IGROV1 ovarian, 1.62% (active); in the test with OVCAR-3 ovarian, -9.2% (active). In addition, the growth with HS 578T breast is 23.7%; in the test on NCI/ADR-RES ovarian, 6.92% (active).
Regarding `O=C1Nc2cc(-c3ccc(NS(=O)(=O)c4ccc(-c5ccccc5)cc4)cc3)ccc2/C1=C/c1ccc[nH]1`, the growth is 83.1% in the test on SK-MEL-2 melanoma; 10.9% in the test on EKVX NSCLC; 16.3% in the test with SN12C renal; 68.5% with UO-31 renal; 49% in the test on TK-10 renal; 47.4% with ACHN renal. The growth is 40.7% in the test with CAKI-1 renal; 75.6% in the test with A498 renal; 32.2% in the test on CCRF-CEM leukemia; 27.6% with MOLT-4 leukemia; -33.1% (active) in the test with SR leukemia; 21.3% with RPMI-8226 leukemia. The growth was 52.2% with OVCAR-8 ovarian; 61.7% with OVCAR-5 ovarian; 21.3% in the test with OVCAR-4 ovarian; 98.2% in the test on SK-OV-3 ovarian; 73% in the test with IGROV1 ovarian; -19.4% (active) in the test on OVCAR-3 ovarian. Also, the results for the growth with HS 578T breast and with NCI/ADR-RES ovarian were 59.4% and 62.9%, respectively.
With `NS(=O)(=O)c1ccc(Nc2nc(N/N=C/c3cc(Br)c(O)c(Br)c3)nc(Nc3ccccc3)n2)cc1`, the growth in the test with SK-MEL-2 melanoma is -5.4% (active); in the test on EKVX NSCLC, 86.3%; in the test with SN12C renal, 46.3%; in the test with UO-31 renal, 85.3%; in the test with TK-10 renal, 113%; in the test with ACHN renal, 92.3%. Besides, the growth with CAKI-1 renal is 94.4%; in the test with A498 renal it was 102%; in the test with CCRF-CEM leukemia, 10.5%; in the test on MOLT-4 leukemia, -8.36% (active); with SR leukemia, -12.1% (active); in the test with RPMI-8226 leukemia, 79.4%. Moreover, the growth is 57.7% with OVCAR-8 ovarian; 106% in the test with OVCAR-5 ovarian; 71.2% in the test with OVCAR-4 ovarian; 99.7% in the test on SK-OV-3 ovarian; 59.5% with IGROV1 ovarian; 20.2% with OVCAR-3 ovarian. Further, the growth with HS 578T breast is -8.25% (active); in the test with NCI/ADR-RES ovarian, 98%.
With `COc1cc(CNC(=O)C[C@H](C)CCC=C(C)C)ccc1OCc1cn(-c2cccc(C(F)(F)F)c2)nn1`, the growth with SK-MEL-2 melanoma was 111%; with EKVX NSCLC, 92.1%; with SN12C renal, 27.1%; with UO-31 renal it was 75.7%; in the test with TK-10 renal, 102%; with ACHN renal, 77.6%. Moreover, the growth is 73.6% with CAKI-1 renal; 91% in the test on A498 renal; 97.1% in the test with CCRF-CEM leukemia; 84.8% with MOLT-4 leukemia; 41.5% with SR leukemia; 89.8% in the test on RPMI-8226 leukemia. The growth in the test on OVCAR-8 ovarian was 28.1%; in the test on OVCAR-5 ovarian it was 97.5%; with OVCAR-4 ovarian, 45.1%; with SK-OV-3 ovarian it was 89%; in the test with IGROV1 ovarian, 102%; with OVCAR-3 ovarian, 103%. The values for the growth with HS 578T breast and in the test with NCI/ADR-RES ovarian were 94.3% and 44%, respectively.
In the case of `N#Cc1cc(-c2ccc3ncnc(N4CCc5cc(F)c(Cl)cc54)c3c2)cnc1N`, the growth in the test with SK-MEL-2 melanoma was 52%; in the test on EKVX NSCLC, 24.6%; in the test on SN12C renal, 26.8%; in the test on UO-31 renal, 19.4%; in the test with TK-10 renal, 29.9%; with ACHN renal it was 26.6%. The growth in the test with CAKI-1 renal is 19.8%; with A498 renal, -0.0443% (active); with CCRF-CEM leukemia, 45.1%; with MOLT-4 leukemia, 7.69% (active); with SR leukemia, -25.7% (active); in the test with RPMI-8226 leukemia it was 28.2%. In addition, the growth is 44.3% in the test with OVCAR-8 ovarian; 55.2% in the test with OVCAR-5 ovarian; 29.5% in the test with OVCAR-4 ovarian; 64.3% in the test with SK-OV-3 ovarian; -16.2% (active) with IGROV1 ovarian; 16.6% in the test with OVCAR-3 ovarian. Further, the values for the growth with HS 578T breast and with NCI/ADR-RES ovarian were -7.07% (active) and 47.2%, respectively.
As to `N#Cc1c(-c2ccc(F)cc2)nc(SCc2ccc(F)cc2)nc1N1CCNCC1`, the growth is -73% (active) with SK-MEL-2 melanoma; 1.29% (active) in the test with EKVX NSCLC; -58.6% (active) in the test with SN12C renal; 8.26% (active) with UO-31 renal; -25% (active) in the test on TK-10 renal; -79% (active) in the test with ACHN renal. The growth is -80.1% (active) with CAKI-1 renal; 96.5% in the test with A498 renal; 4.49% (active) in the test on CCRF-CEM leukemia; 7.79% (active) in the test with MOLT-4 leukemia; -2.24% (active) in the test on SR leukemia; -47.4% (active) in the test on RPMI-8226 leukemia. Besides, the growth in the test with OVCAR-8 ovarian was -84% (active); in the test with OVCAR-5 ovarian it was 0.484% (active); in the test with OVCAR-4 ovarian, -8.59% (active); in the test on SK-OV-3 ovarian it was 56.7%; with IGROV1 ovarian, -27.1% (active); in the test with OVCAR-3 ovarian, -35.1% (active). Moreover, the growth was -0.165% (active) in the test on HS 578T breast and -39% (active) in the test on NCI/ADR-RES ovarian.
